Screening data as filed in PubChem BioAssay.
Y pestis TopoI = Y. pestis Topo-I inhibition via cleavage products; AID 504884; 360,000 tested, 0.064% active; activity, % at 10 µM; Y. pestis Topo-I cleavage product accumulation, plate reader; in the data active = activity above about 50%, passing the limit was not always enough; inconclusive = no clear call, values can overlap the other calls
CCHF vOTU inh = CCHFV vOTU protease inhibition; inhibition, % at 11.5 µM; Pep-AMC fluorescence; 370,000 tested, 0.55% active; in the data active = inhibition above about 30%; note: 0% = vehicle wells with enzyme and 100% = no enzyme wells
PfHsp40 rescue = compounds rescuing yeast from Plasmodium falciparum HSP40 toxicity | growth rescue, % at 12.5 µM | 340,000 tested, 0.68% active | S. cerevisiae expressing PfHsp40, growth rescue, ATP luminescence | AID 504582; in the data active = growth rescue above about 28%, passing the limit was not always enough; inconclusive = no clear call, values can overlap the other calls;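 note: yeast W303a lacking pdr1 and pdr3 grown in galactose medium; growth measured after three days at 30 °C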
BJeLR viability = BJeLR cell viability loss; BJeLR (HRASV12) viability, CellTiter-Glo ATP luminescence, 48 h; AID 1554; 300,000 tested, 0.17% active; inhibition, % (test concentration not listed); in the data active = inhibition above about 50%; inconclusive = no clear call, values can overlap the other calls
PrP UTR inh = suppresses PrP 5' UTR mRNA reporter expression; cell-based PrP 5' UTR mRNA reporter, plate reader; AID 488862; 340,000 tested, 0.35% active; inhibition, % (no concentration beside the values); in the data active = inhibition above about 52%; note: 0 = median of the neutral control wells
PrPC TRFRET = reduces human prion protein on the cell surface; cell surface PrPC, TR-FRET read-out; inhibition, % at 13.8 µM; 370,000 tested, 0.43% active; AID 720596; in the data active = inhibition above about 24%; note: 0% = median of the test wells and 100% = reference compound wells
* = called active by the depositor; ? = inconclusive; nt = no result shown. Hits are enriched below; roughly 2% of the tested compounds scored in any of these assays.

SMILES | Y pestis TopoI | CCHF vOTU inh | PfHsp40 rescue | BJeLR viability | PrP UTR inh | PrPC TRFRET
NC(=O)C1CCN(C(=O)c2cc(-c3ccc(Cl)cc3)nc3ccccc23)CC1 | 25.4 | 13.9 | -1.0 | nt | -20.3 | -10.2
O=S1(=O)c2ccc(N3CCSCC3)cc2Oc2ccccc2CN1Cc1cn(Cc2cccc(C(F)(F)F)c2)nn1 | nt | 4.3 | nt | nt | nt | 9.2
CCCCOCC1CN(CCCC)S(=O)(=O)c2c(cccc2N2CCCCC2)O1 (stereo not drawn) | nt | 15.7 | nt | nt | nt | 3.7
CCCCCCCNC(=O)C1(CC2CC(c3cccc(Br)c3)=NO2)CCN(C(=O)C2CCCC2)CC1 (stereo not drawn) | 60.2* | 18.5 | -0.9 | 7.4 | -13.9 | -11.1
O=C(COc1c(Cl)cccc1Cl)Nc1ccccc1N1CCCC1 | 53.6* | -0.4 | 5.2 | -7.3 | -12.0 | 8.4
COC(=O)[C@@]12C[C@@H](CC(=O)N3CCN(C(=O)C4CC4)CC3)C(=O)N(Cc3ccccc3)C1=CCC(C)(C)C2 | nt | 2.3 | nt | nt | nt | 2.5
CC1=NN(c2ccc(S(=O)(=O)O)cc2C)C(=O)C1 | 3.6 | 11.3 | -1.5 | -2.3 | -10.7 | 4.2
CC(NC(=O)c1ccc(F)cc1)c1ccc2c(c1)CCCC2 (stereo not drawn) | 20.0 | 9.2 | 0.2 | -6.6 | -16.1 | 6.8
COc1ccc(C2CC(=O)N3CN(Cc4ccco4)CSC3=C2C#N)cc1 (stereo not drawn) | -9.7 | 8.9 | -0.7 | 1.5 | -7.3 | -2.6
CC(=O)C1=C(C)N(Cc2ccc(F)cc2)C(=S)NC1c1ccccc1 (stereo not drawn) | nt | 4.3 | nt | nt | nt | 3.0
Cc1n[nH]c(C)c1N=Nc1ccc(Br)cc1 | -8.6 | 5.6 | 242.1* | 6.7 | -50.4 | 11.0
CCCC1CC(C)(c2csc(Nc3ccc(OCC)cc3)n2)OC1=O (stereo not drawn) | -7.2 | 16.6 | 50.0* | 5.8 | -12.9 | 9.3
CCCCNC(=O)NC1CCN(CC(=O)Nc2ccc3c(c2)OCCO3)CC1 | nt | 3.7 | nt | nt | nt | -8.3
CCOC(=O)[C@]12Cc3ccc(C)cc3[C@H]1N(C1CCCCC1)C(=O)c1ccccc12 | nt | 13.2 | nt | nt | nt | 33.0*
Cc1nc(-c2cccc(NC(=O)COc3ccc(Cl)cc3)c2)cs1 | 20.9 | 1.7 | 55.5* | -1.3 | -8.0 | 10.6
CCCCCCCCN1C(=O)N2Cc3ccc(C)cc3C2CS1(=O)=O (stereo not drawn) | nt | -0.3 | nt | nt | nt | 0.8
O=c1c2cc(Br)ccc2nc(-c2ccccc2)n1O | 5.6 | -5.3 | 128.0* | -1.5 | -13.6 | 7.2
O=S(=O)(/C=C/c1ccccc1)NC1CCCCCC1 | 15.7 | 6.0 | 63.4* | -4.8 | -37.5 | -0.5
Cc1cc(-n2ccnc2)n2c(nc3ccccc32)c1C#N | 4.3 | -3.7 | 37.6* | 17.8 | -20.2 | -0.1
CCOc1cc(S(=O)(=O)NC2CCCCC2)ccc1F | -3.1 | -7.6 | 88.9* | -9.5 | -33.8 | 1.4
CN(C)c1ccc(/C=C/c2ccc3ccccc3[n+]2C)cc1 | -23.2 | 3.7 | 52.6* | 44.0 | 1.2 | -51.0
CC(C)(C)c1ccc(C(=O)Nc2ccc(C(=O)NCc3cccnc3)cc2)cc1 | 5.5 | 2.6 | 1.6 | 82.0* | 0.8 | 7.4
CCOC(=O)[C@]12Cc3cc(C)ccc3[C@H]1N(C1CCCCC1)C(=O)c1ccccc12 | nt | 3.9 | nt | nt | nt | 38.4*
CNC(=O)Oc1cccc(-c2cn3cc(Cl)ccc3n2)c1 | 1.9 | -1.0 | -1.3 | 5.3 | -4.3 | 5.1
COc1ccc(C(=O)N/N=C/c2sc3ccccc3c2O)cc1 | -3.3 | nt | 262.1* | 34.4 | 9.9 | nt
SMILES | Y pestis TopoI | CCHF vOTU inh | PfHsp40 rescue | BJeLR viability | PrP UTR inh | PrPC TRFRET
COc1ccc(C(=O)Nc2cccc(OC(=O)c3ccc(C)c(C)c3)c2)cc1 | -10.7 | 4.0 | -0.5 | 4.9 | -39.2 | 8.0
Cc1ccccc1OCC(=O)Nc1ccccc1N1CCCCC1 | 54.8* | -7.5 | 0.3 | -10.6 | -32.7 | 6.3
C[C@H]1COc2cc(Br)ccc2S(=O)(=O)N1Cc1cn(Cc2ccc(Br)cc2)nn1 | nt | -4.9 | nt | nt | nt | -1.5
COc1ccc(CSCCNC(=S)Nc2ccccc2)cc1Cl | 16.1 | -1.6 | 44.8* | -6.8 | -25.1 | -2.9
O=C(NC(C(=O)N/N=C/c1cc([N+](=O)[O-])ccc1O)c1n[nH]c(=O)c2ccccc12)c1ccccc1 (stereo not drawn) | -0.7 | 14.9 | 81.9* | 2.9 | -10.8 | -13.3
O=C(c1cccc(Cl)c1)N1CCN(c2ccnc3cc(Cl)ccc23)CC1 | nt | nt | nt | nt | nt | 2.3
Cc1cc(Cl)ccc1OCC(=O)Nc1ccccc1N1CCOCC1 | 53.2* | 1.8 | -1.0 | 2.5 | -2.2 | 4.8
